# Results filed as inconclusive are left out. A number with no mark means an inactive call. The source made the active and inactive calls. The call rests on the fitted dose curve; in most records, active means well fitted activation curve with a large enough effect in the repeat runs; inconclusive means weak or mixed curves; inactive means flat fitted curve, though single readings scatter.
# Experiment: A CellTox Green Cytotoxicity Assay to monitor cytotoxicity in HEK293 cells - 40 hour (AID 1224871); further: nearly all actives have a fitted effect of over 45% in size
# Conditions: CellTox Green fluorescence; series mostly up to 76.8 µM; cytotoxicity increase: at the top concentration
# Description: National Center for Advancing Translational Sciences [NCATS]
# NIH Chemical Genomics Center [NCGC]
# U.S. Environmental Protection Agency [EPA]
# National Institutes of Environmental Health Sciences [NIEHS]
# National Toxicology Program [NTP]
# Cell-based models are critical for drug discovery. Determining the natural cytotoxic effects resulting from test compounds is an essential research activity. A CellTox Green Cytotoxicity Assay to monitor cytotoxicity in real time of continues cell culture during 40 hours of the compound treatment was used to screen Tox21 10K library compounds in Hek293 cells. CellTox Green Cytotoxicity Assay is a nonlytic, homogeneous, biofluorescent method to measure cytotoxicity in cell culture after experimental manipulation. The assay system uses a proprietary asymmetric cyanine dye that is excluded from viable cells but preferentially stains the dead cell's DNA. […] Viable cells produce no appreciable increases in fluorescence. Therefore, the fluorescence signal produced by the binding interaction with dead cell DNA is proportional to cytotoxicity.
# The mixture of Hek293 cell suspension and reagents were dispensed at 600cells/6 ul/well in 1536-well tissue culture treated black solid bottom plates using a Multidrop dispenser. After the assay plates were incubated at a 37 C/5% CO2 incubator for 5 hours, 23 nL of compounds dissolved in DMSO, positive and negative controls was transferred to the assay plate by a pintool work station. The plates were incubated at 37 C for 40 hours. The fluorescence intensity were measured at 0h, 8h, 16h, 24h, 32h and 40h time points using ViewLux plate reader during compound treatment.
# On the % scale 0 is the no-effect control and ±100 the full control effect; potency means the concentration at half of the fitted maximal effect.
Compound,cytotoxicity increase,Potency
CSc1ccc(Oc2ccc(S(N)(=O)=O)cc2CN(C)C)cc1C,25.5%,–
CC1=NN(c2ccc(C(=O)O)cc2)C(=O)C1,-0.46%,–
CN1Cc2cc(C(=O)N3CCC(C4CCNCC4)CC3)ccc2N[C@@H](CC(=O)O)C1=O,0.194% [at 35.3 µM],–
O=c1[nH]c2ccc(S(=O)CCN3CCC(Cc4ccc(F)cc4)CC3)cc2o1 (stereo not given),-9.35%,–
O=C(O)Cc1ccc(-c2ccccc2)cc1,-23.4% [at 35.3 µM],–
CCCCCCCCCCOS(=O)(=O)O,12.1%,–
COCCOC,10.7%,–
COc1ccccc1N=Nc1c(S(=O)(=O)O)cc2cc(S(=O)(=O)O)cc(NC(C)=O)c2c1O,-25.1%,–
Nc1nc(Cl)nc2c1ncn2[C@@H]1O[C@H](CO)[C@@H](O)[C@@H]1F,1.2% [at 35.3 µM],–
CCCCC(=O)O[C@]1(C(=O)CO)CC[C@H]2[C@@H]3CCC4=CC(=O)CC[C@]4(C)[C@H]3[C@@H](O)C[C@@]21C,14.2% [at 35.3 µM],–
CCCCCCCCCCCCCCCCBr,-0.351% [at 15.8 µM],–
COC(=O)c1cc(S(N)(=O)=O)ccc1OC,12.2% [at 35.3 µM],–
CCOC(=O)c1ccccc1C,-0.475%,–
CC(C)CCCC(=O)O,-2.57%,–
CCC(C(=O)OCCOCCN(CC)CC)c1ccccc1 (stereo not given),-30.7% [at 35.3 µM],–
O=C(C(=O)c1ccccc1)c1ccccc1,0.0096%,–
CC(C)c1nnc2ccc(-c3ocnc3-c3cc(F)ccc3F)cn12,-20.9%,–
CNC(=O)N(c1ccccc1)c1ccccc1,7.16%,–
CC(=O)OCC(=O)[C@@]12OC(C)(C)O[C@@H]1C[C@H]1[C@@H]3C[C@H](F)C4=CC(=O)C=C[C@]4(C)[C@@]3(F)[C@@H](O)C[C@@]12C,–,26.8 µM (active)
NC(=O)Cn1c(=O)cc(CCN2CCN(c3nccc4sccc34)CC2)c2ccc(F)cc21,17%,–

Compound,cytotoxicity increase,Potency
[O]=[Bi],-5.17% [at 6.97 µM],–
CCCCCCCC/C=C\CCCCCCCC(=O)OC(CO)CO,-16%,–
Nc1ccc(S(=O)(=O)O)c(N)c1,25.2%,–
O=C(O)c1cccc(O)c1,0.375%,–
CCOC(=O)C(C)Oc1ccc(Oc2nc3ccc(Cl)cc3o2)cc1 (stereo not given),22.2%,–
NC(=O)N(O)[C@@H]1COc2cc(OCc3ccccc3)ccc21,-1.32%,–
O=C(CCCN1CCC(O)(c2ccc(Br)cc2)CC1)c1ccc(F)cc1,11.8% [at 35.3 µM],–
CC(C)(C)C(=O)O,12.2%,–
Cc1cc(OI)c(C(C)C)cc1-c1cc(C(C)C)c(OI)cc1C,-0.412% [at 35.3 µM],–
CCC(=O)Oc1ccc(/C(CC)=C(\CC)c2ccc(OC(=O)CC)cc2)cc1,-5.76%,–
Cc1ccc(S(=O)(=O)NC2CCCCC2)cc1,0.376%,–
NC(=O)Nc1ccc(Cl)cc1,-1.9%,–
CCCCCCOC(=O)CCCCCCCC(=O)OCCCCCC,-15.3%,–
O=C(O)c1ccc(CO)o1,-9.21%,–
COC(=O)CC(=O)C(C)(C)C,-0.327%,–
COCc1c(C(C)C)nc(C(C)C)c(/C=C/[C@@H](O)C[C@@H](O)CC(=O)O)c1-c1ccc(F)cc1,–,inactive
COC(OC)(C(=O)c1ccccc1)c1ccccc1,-4.12%,–
CCCOC(=O)c1ccc(C(=O)OCCC)nc1,-4.01%,–
C=CC(=C)CCCC(C)(C)OC(C)=O,-19.1%,–
O=C(CCCCCCC(=O)Nc1ccccc1)NO,19.6% [at 35.3 µM],–
